Experimental findings from the OligoGym collection are described below.
Also: reference of the scale not given here.

In the first assay the target is NAA35. The assay can be described thus: pooled miR-30 sensor sort-seq; sequence = guide strand. The settings on record: shRNA.
The sequence TATATAGGTAGCACTTGGGGGA showed a sensor-assay potency score (higher = more potent) of -0.0355.

TTATTCTATCTATTAATCTTGC came in with a sensor-assay potency score (higher = more potent) of -0.493.

With TCTATTAACCTCATGGTCCGGG, the sensor-assay potency score (higher = more potent) was 0.321. Sequence TATGTAATAGTACTCGTGCATA displayed a sensor-assay potency score (higher = more potent) of -1.06. The same measure, in the same setting: to TTATTTTTGCATATCGAGGGAA belongs 0.0226; to TTATATAGGTAGCACTTGGGGG, -1.1; to TTAATTCTCGACAAGCTTCTTC, 0.731. Still for that read-out and setting: with TTATTATATAGGTAGCACTTGG the figure was -0.806; with TACTGCTAAACATTGTTGGTGT, 0.709; with TAATTATTTTTGCATATCGAGG, -1.65. ATATATGTAATAGTACTCGTGC gave a sensor-assay potency score (higher = more potent) of 0.454.

Turning to TAGTTCACCATTTCTTCCCTTT, the sensor-assay potency score (higher = more potent) is 0.00785.

The target of another assay is NAALADL1. Described as above. Conditions: shRNA.
In turn, TAGACGCTCACATTCACCTGGC displayed a sensor-assay potency score (higher = more potent) of 0.571. TACAGAGCAGGTCTCTTGCATC showed a sensor-assay potency score (higher = more potent) of -0.894. For TTCCCATACAGCACGTAGCGAT, the sensor-assay potency score (higher = more potent) was -0.768. On to TTGAGGGGCAGGAAGAAGCTGT, for which the sensor-assay potency score (higher = more potent) is -0.568. Still for that read-out and setting: with TTGATGTCGGCAGGGTCTGTGT the figure was -1.45; with TCTCACTGTAGTCACTGACTTT, -1.01; with TTCTGCAGTGTTGATATGCGTT, -0.417.

In turn, TTACAGAGCAGGTCTCTTGCAT returned a sensor-assay potency score (higher = more potent) of -0.148. The sequence TTGTCGTAGATGCTCAGGTCGC yielded a sensor-assay potency score (higher = more potent) of -1.1. The same measure, in the same setting: with TCTGTGTACACCAGCACCCCAG the figure was -1.23.

The target in a further assay is NAGA. Described as above. Conditions: shRNA.
Take TTGAGCATGTCTACCTTCCACT: the sensor-assay potency score (higher = more potent) was -1.03. Same read-out and setting: to TTGATTTTGATCATGAGTGGAT belongs 0.182; to TTGGACAGGGCATAGAACCTGG, -0.532. Same read-out and setting: with TTGCTCAGCAACGTCTGTGGGG the figure was -0.463; with TCATATATCACAGACCCGGTGA, -0.0849. TTCGAAAACTTCCAAATCCTGA: the sensor-assay potency score (higher = more potent) is -0.213. Same read-out and setting: with TTCGATGAGAGATTTTTCCTTG the figure was 0.59. Same read-out and setting: with TGAAGTTGGTTTCATCTCGGAG the figure was -0.453; with TTTTCCTTGTGAATCCTGCGTC, 0.331.

TTGATGATCACTGTGAAGTTGG came in with a sensor-assay potency score (higher = more potent) of 0.614. The same measure, in the same setting: with TTGTCCAGCATCAGCACCTGGG the figure was -0.84; with TTGTCCAGTGTGGTGCCTGGGT, -0.646.

A further assay concerns the target NAGPA. Described as above. The settings on record: shRNA.
Sequence AGTAGCAAGTCGTCGTCGCGGG had a sensor-assay potency score (higher = more potent) of -1.2.

Sequence TAGGGCAGTAGCAAGTCGTCGT displayed a sensor-assay potency score (higher = more potent) of 0.274. Still for that read-out and setting: with TTTCAGCAGGAACTCCGCCATT the figure was -1.66; with TTCATGCGGAAGAAGCCGCCGT, -0.589.
